# Assay results taken from PubChem BioAssay (NCI).
# About 83,000 compounds went through this panel and 20% of them were active in at least one assay; those are over-represented in the sample as a whole.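 How to read the values: 0–100, growth inhibition (40 = 60% inhibited); 0, no net growth; -100 to 0, cell death (-40 = 40% of starting cells died; -100 = all dead).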 Values without a mark were called inactive. Activity calls are given as the source filed them. How the source made its calls: active means growth percent below 10; inactive means the rest.
# How the values were obtained:
# Assay in all cases: NCI-60 one-dose screen, 48 h (100 = growth as untreated, 0 = no growth, -100 = all killed)
# Conditions in all cases: 10 µM unless noted
# SK-MEL-2 melanoma = tested on: SK-MEL-2 melanoma
# EKVX NSCLC = tested on: EKVX NSCLC
# SN12C renal = tested on: SN12C renal
# UO-31 renal = tested on: UO-31 renal
# ACHN renal = tested on: ACHN renal
# A498 renal = tested on: A498 renal
# MOLT-4 leukemia = tested on: MOLT-4 leukemia
# SR leukemia = tested on: SR leukemia
# OVCAR-8 ovarian = tested on: OVCAR-8 ovarian
# OVCAR-5 ovarian = tested on: OVCAR-5 ovarian
# OVCAR-4 ovarian = tested on: OVCAR-4 ovarian
# SK-OV-3 ovarian = tested on: SK-OV-3 ovarian
# IGROV1 ovarian = tested on: IGROV1 ovarian
# OVCAR-3 ovarian = tested on: OVCAR-3 ovarian
# HS 578T breast = tested on: HS 578T breast
# NCI/ADR-RES ovarian = tested on: NCI/ADR-RES ovarian
# TK-10 renal = tested on: TK-10 renal
# CCRF-CEM leukemia = tested on: CCRF-CEM leukemia
# RPMI-8226 leukemia = tested on: RPMI-8226 leukemia
# CAKI-1 renal = tested on: CAKI-1 renal
Structure (SMILES),growth (SK-MEL-2 melanoma) [%],growth (EKVX NSCLC) [%],growth (SN12C renal) [%],growth (UO-31 renal) [%],growth (ACHN renal),growth (A498 renal) [%],growth (MOLT-4 leukemia) [%],growth (SR leukemia),growth (OVCAR-8 ovarian) [%],growth (OVCAR-5 ovarian),growth (OVCAR-4 ovarian),growth (SK-OV-3 ovarian) [%],growth (IGROV1 ovarian),growth (OVCAR-3 ovarian),growth (HS 578T breast),growth (NCI/ADR-RES ovarian),growth (TK-10 renal) [%],growth (CCRF-CEM leukemia),growth (RPMI-8226 leukemia),growth (CAKI-1 renal) [%]
OCCCCc1nccc2c1[nH]c1ccccc12,121,94.8,103,95.1,98.7%,112,119,140%,102,98.4%,89.6%,112,81.9%,105%,106%,108%,–,–,–,–
COc1ccc(C2CC(c3cnccn3)=NN2)cc1OC (configuration not stated),79,108,104,–,–,112,72,79.3%,96.8,114%,118%,105,108%,102%,97.4%,102%,82.7,75.2%,82.6%,–
COc1ccc(Oc2nc(Nc3ccc(N4CCCCC4)nc3)ncc2NC(=O)c2cc(OC)cc(OC)c2)cc1,41.2,40.8,53.2,–,28.8%,39.1,–,–,57,76.7%,56.7%,57.6,58.3%,6.75% (active),44.6%,26.1%,75.5,20%,24.4%,41.8
Cc1ccc(S(=O)(=O)NN/C(N)=N\S(=O)(=O)c2cc(C)c(Cl)cc2SCc2ccccc2)cc1,86.9,107,101,–,93.6%,91,61.3,70.4%,109,89.2%,89.5%,102,–,121%,70.5%,97.1%,130,74.1%,34.1%,–
CN1CCC(=C2c3ccccc3C=Cc3ccccc32)CC1,105,91.9,79.1,–,84.4%,99.2,72.6,–,85.4,108%,72.9%,97.6,72.7%,104%,–,75.6%,112,53.1%,72.7%,95.5
C[C@@H]1C(=O)N(C[C@H](Cc2ccccc2)NC(=O)OCc2ccccc2)[C@]1(Cc1ccccc1)C(=O)OC(C)(C)C,76.8,60.3,–,46.5,75.2%,54,34,64.4%,66.9,91.5%,52.4%,–,69.7%,70.3%,79.4%,63%,67.2,72.2%,41.3%,51.4
CC(=O)Nc1ccc2c(c1)Cc1c(F)cccc1-2,128,101,101,–,93%,77.6,111,98.2%,95.2,106%,106%,115,98.8%,105%,115%,107%,103,85.6%,94.1%,87.2
N#Cc1c(N)nc2c(nnn2-c2cccc(Br)c2)c1N,103,43.6,–,72.8,99%,105,83.3,83.8%,93.8,108%,107%,101,93.5%,106%,68.8%,103%,119,97.9%,86.8%,98.1
Cc1cc2c(F)c(Oc3ncnc(Nc4ccc(N5C[C@@H](C)N[C@@H](C)C5)cc4)c3C#N)cc(F)c2[nH]1,96.9,78.7,–,70,-12.2% (active),15.6,–,-26.4% (active),25.6,103%,16.2%,92.8,73%,-29.6% (active),64%,50.6%,70.9,7.66% (active),2.98% (active),40.3
COc1cc(-c2cc(-c3ccc(Nc4nc(Nc5ccccc5)nc(Nc5ccc(Cl)cc5)n4)cc3)nc(N)n2)cc(OC)c1OC,59.5,59.4,70.7,–,–,–,38.4,–,60.1,70%,49.9%,113,39.2%,63.8%,–,50.9%,91.3,28.2%,40.1%,60.7
CC(C)(C)CC(C)(C)Nc1c(-c2ccc(-c3ccccc3)cc2)nc2cnccn12,72.2,92.7,–,68.8,100%,75.9,62.5,–,70.2,88.1%,-26.5% (active),76.3,66%,90.2%,95.5%,97.7%,86.6,72.9%,68.7%,76.1
CN(C)c1ccc(/C=N/NC(=O)COc2cc(=O)n(C)c3ccccc23)cc1,111,103,99.5,–,90.6%,104,104,–,103,94.2%,113%,112,87%,112%,120%,108%,119,106%,107%,83.7
Cc1ccc(S(=O)(=O)Nc2sccc2-c2nc(-c3ccccc3)no2)cc1,91.6,94.2,95.1,–,89.9%,96.3,98,–,89.4,85.8%,95.1%,89.1,87.9%,92.2%,97%,99.2%,103,92.1%,84.2%,81.3
COc1ccc2cc(-c3ccc(C(=O)NN)c(C)n3)ccc2c1,102,99.5,96.6,–,103%,90.7,74,78.4%,102,91.6%,90.8%,95.7,101%,91.9%,99.4%,105%,95.6,91.3%,101%,103
COc1ccc(/C=C(\C#N)n2nnc3ccccc32)cc1,38.5,24.1,18.9,–,23%,–,18.7,27%,19.6,-13.4% (active),35.1%,–,7.84% (active),-66.4% (active),-0.28% (active),0.0544% (active),–,18.8%,–,25
CC(C)OCCCNCC(=O)Nc1ccc(S(=O)(=O)c2ccc(NC(=O)CNCCCOC(C)C)cc2)cc1,115,101,90.8,–,100%,89.5,78.1,61.6%,105,116%,–,111,75.9%,105%,87.6%,112%,93.9,85.1%,92.8%,94.4
CC(C)c1ccc(C(=O)OC(=O)c2ccc(C(C)C)cc2)cc1,92.4,99.7,98.7,–,96%,–,66.2,60.2%,100,89.2%,105%,110,98.8%,106%,104%,95.4%,98.2,66.8%,82.9%,67.7
